Test results published in PubChem BioAssay AID743361 (Molecular Libraries Program, Specialized Chemistry Center, …, 2014).
Values without a mark were called inactive. The rule behind the calls is not given here.

experiment: Rhodamine 123 quenching counterscreen activity, dose response, counter-screen for mtPTP inhibitor project, biochemical, dry powder samples, uHTS hits, fluorescence (AID 743361); conditions: Rhodamine 123 fluorescence quenching counterscreen, cell-free

Structure (SMILES) | IC50
COc1ccc(Cl)c(C(=O)Nc2ccc(CN3CCCCC3)cc2)c1 | > 100 µM
COc1ccc(Cl)c(C(=O)Nc2ccc(CN3CCN(C)CC3)cc2)c1 | > 100 µM
O=C(Nc1cccc(Cl)c1)c1cc(-c2ccccc2)on1 | > 100 µM
CN1CCN(Cc2ccc(NS(=O)(=O)c3ccc(F)c(Cl)c3)cc2)CC1 | > 100 µM
O=C(Nc1ccc(Cl)cc1)c1cc(-c2cccc(O)c2)on1 | > 100 µM
COc1ccc(Cl)cc1C(=O)Nc1ccc(N2CCN(C)CC2)cc1 | > 100 µM
COc1ccc(Cl)cc1C(=O)Nc1cccc(CN2CCNCC2)c1 | > 100 µM
COc1ccc(Cl)cc1S(=O)(=O)Nc1ccc(CN2CCCCC2)cc1 | > 100 µM
O=S(=O)(Nc1ccc(CCN2CCCCC2)cc1)c1ccc(F)c(Cl)c1 | > 100 µM
CN1CCN(CCc2ccc(NS(=O)(=O)c3cc(Cl)cc(Cl)c3)cc2)CC1 | > 100 µM
COc1ccc(Cl)cc1C(=O)Nc1ccc(N2CCOCC2)cc1 | > 100 µM
CN1CCN(c2ccccc2NC(=O)c2ccc(OCc3ccccc3)cc2)CC1 | > 100 µM
COc1ccccc1C(=O)Nc1ccc(C(=O)N2CCCCC2)cc1 | > 100 µM
CN1CCN(c2ccc(NS(=O)(=O)c3cc(Cl)cc(Cl)c3)cc2)CC1 | > 100 µM
